Test results from PMC4336329 (PLoS ONE, 2015).
The whole screen tested about 310,000 compounds, of which about 2,200 (0.71%) showed an effect of 50% or more. Effects have a minus sign here. Shown is part of a subset that was picked to be rich in strong results.

target: human ether-à-go-go-related gene (hERG) potassium channel (human, UniProt Q12809); assay: primary screen, population patch clamp on CHO cells stably expressing hERG; higher = less effect of the substance
Sequence (Q12809 whole entry, looked up): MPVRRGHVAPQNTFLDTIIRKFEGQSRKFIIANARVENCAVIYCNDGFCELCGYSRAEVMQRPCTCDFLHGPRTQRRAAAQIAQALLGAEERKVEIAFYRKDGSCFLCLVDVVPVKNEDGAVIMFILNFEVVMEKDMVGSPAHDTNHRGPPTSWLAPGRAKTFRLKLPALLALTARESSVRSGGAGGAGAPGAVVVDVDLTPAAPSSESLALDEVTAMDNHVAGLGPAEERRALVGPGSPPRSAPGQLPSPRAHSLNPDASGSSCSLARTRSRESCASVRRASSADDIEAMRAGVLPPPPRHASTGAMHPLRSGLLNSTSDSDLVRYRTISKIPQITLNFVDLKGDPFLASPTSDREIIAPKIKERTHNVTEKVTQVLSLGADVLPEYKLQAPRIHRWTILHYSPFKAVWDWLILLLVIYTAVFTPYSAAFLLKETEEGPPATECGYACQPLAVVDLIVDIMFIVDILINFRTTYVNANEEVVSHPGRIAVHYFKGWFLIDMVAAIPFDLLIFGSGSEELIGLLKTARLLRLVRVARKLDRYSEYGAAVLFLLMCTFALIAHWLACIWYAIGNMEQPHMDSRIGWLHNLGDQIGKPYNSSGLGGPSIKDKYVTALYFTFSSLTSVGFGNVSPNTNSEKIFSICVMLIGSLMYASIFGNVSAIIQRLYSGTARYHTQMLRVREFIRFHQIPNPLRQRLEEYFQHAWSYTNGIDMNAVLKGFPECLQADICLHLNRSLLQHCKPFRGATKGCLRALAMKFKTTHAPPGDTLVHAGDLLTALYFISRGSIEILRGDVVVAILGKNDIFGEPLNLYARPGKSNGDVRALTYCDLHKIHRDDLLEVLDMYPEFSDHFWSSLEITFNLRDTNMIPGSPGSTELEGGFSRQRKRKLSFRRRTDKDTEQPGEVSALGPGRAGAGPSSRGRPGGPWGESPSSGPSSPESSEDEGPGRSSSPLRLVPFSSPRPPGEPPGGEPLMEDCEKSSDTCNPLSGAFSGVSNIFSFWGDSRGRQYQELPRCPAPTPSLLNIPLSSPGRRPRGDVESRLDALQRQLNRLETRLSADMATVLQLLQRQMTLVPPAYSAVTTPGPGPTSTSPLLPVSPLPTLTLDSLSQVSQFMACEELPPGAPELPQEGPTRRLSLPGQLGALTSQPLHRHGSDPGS

SMILES	hERG current change (%, negative = inhibition) at 1uM [%]
COc1ccc(C[C@H]2CN3C(=NC[C@@H]3Cc3ccc(O)cc3)N2C[C@H](C)NC(=O)CCC2CCCCC2)cc1	-14.9
COc1ccccc1C(=O)Nc1ccnn1C1CCN(Cc2ccn[nH]2)CC1	1.62
CCOC(=O)COc1ccc(CCNC(C)=O)cc1	17.8
CCOC(=O)C1CCN(CC(O)COc2ccc(C(C)(C)C)cc2)CC1.Cl (stereo not shown)	-53.2
CCOC(=O)C1=C(OCc2ccc(Cl)cc2)C2C=C(C)C=CC2N=C1 (stereo not shown)	-18.1
Cn1cccc1/C=N/N1CCN(c2ccccc2)CC1	18.1
Cc1ccc(-c2nn3nnnc3c3ccccc23)cc1	12.9
CN1CCN(C(=O)c2ccc3c(Cl)c4c(nc3c2)CCCC4)CC1	-0.735
FC(F)(F)c1ccc(-c2n[nH]c(=S)o2)nc1	9.8
CN1C2CCC1CC(N(CCc1ccccc1)C(=O)c1ccc(Cl)cc1)C2.Cl (stereo not shown)	-78.8
Cc1cc(=O)n2nc(N3CCC(C(=O)NCc4cccnc4)CC3)sc2n1	6.87
COc1ccc(-n2c(SCC(=O)Nc3nc(C)cs3)nnc2-c2ccoc2C)cc1	-85
CCOC(=O)c1sc(NC(=O)CCN2CCCCCC2)c(C(=O)OCC)c1C	10.6
O=C(CCN1CCN(CC(=O)Nc2ccccc2Cl)CC1)Nc1ccccc1F	-54
COc1ccc(C(=O)CN2C(=O)NC(C)(c3ccccc3)C2=O)cc1OC (stereo not shown)	3.32
CCOCCn1c(=O)c2c(nc3n2CC(C)CN3Cc2ccccc2)n(C)c1=O (stereo not shown)	-14.4
Cc1onc(-c2c(Cl)cccc2Cl)c1C(=O)O/N=C(\C#N)c1ccccc1	7.14
COc1ccc(COCC(O)CN2CCC(CN3C(=O)c4cccc5cccc(c45)C3=O)CC2)cc1OC.Cl (stereo not shown)	-20.2
CC(C)Oc1cccc(C(=O)C2CCCN(Cc3ccc(Oc4ncccn4)cc3)C2)c1 (stereo not shown)	-7.28
O=C(NCc1ccc(Cl)cc1)c1noc2c1CCCCC2	-6.49
CCOc1ccc(N=C2Sc3nc4ccc(C)cc4cc3CN2CCOC)cc1	16.5
COc1ccc(NC(=O)NC2CC3CCCC(C2)N3Cc2ccccc2)cc1 (stereo not shown)	-17.4
COc1ccc(NC(=O)CN2CCN(CC(=O)Nc3ccc4c(c3)OCO4)CC2)cc1	-85.9

SMILES	hERG current change (%, negative = inhibition) at 1uM [%]
COc1ccccc1/C=C(/C(=O)OCC(=O)Nc1ccc(N(C)C)cc1)c1ccccc1	9.09
Cc1cc(N2CCCC2)ccc1NC(=O)CN1C(=O)NC(C)(c2ccccc2)C1=O (stereo not shown)	16
COc1ccc(C(=O)NC2CC2)cc1OC1CCN(Cc2ccccc2O)CC1	-91.5
COc1ccccc1C(=O)NC(=O)CSc1nncn1C	18.2
CC(=O)c1ccc(C(=O)NC2CC(C)(C)Cc3c2cnn3-c2ccccc2)cc1 (stereo not shown)	5.88
O=C(CSc1cccc2cccc(Cl)c12)NC1=NCCS1	2.37
COc1ccc(N2CCN(CC(O)COC(c3ccccc3)c3ccccc3)CC2)cc1 (stereo not shown)	-14.2
Cc1ccc(S(=O)(=O)NCCC(=O)OCC(=O)N(Cc2ccccc2)C(C)(C)C)cc1C	-0.298
COc1ccc(CN2CCNC(=O)C2CC(=O)NCCc2nc(C)c3c(n2)CCC3)cc1C (stereo not shown)	32.9
c1ccc(Cn2c(CNc3nc4ccccc4n3CCN3CCOCC3)nc3ccccc32)cc1	-54.4
Br.O=C(CN1C2=NCCCN2c2ccccc21)c1ccc([N+](=O)[O-])cc1	-54
Cc1ccc(Cn2c(N)c(S(=O)(=O)c3cccs3)c3nc4ccccc4nc32)cc1	5.35
Cc1nc2c(-c3ccccc3)c[nH]n2c(=O)c1Cc1ccccc1	13.3
COc1ccc(CCNC(=O)/C=C/c2ccco2)cc1OC	5.95
COCCn1nnnc1C(c1ccc(OC)cc1OC)N1CCN(c2ccccc2F)CC1.Cl (stereo not shown)	-2.19
CCN(CC)S(=O)(=O)c1cccc(C(=O)Nc2ccccc2)c1	-0.175
COc1ccc(-c2[nH]ncc2CN2CCC(OCc3ccccc3)CC2)c(F)c1	-64.5
Cc1ccc2[nH]c(=O)c(-c3nc4ccccn4c3NCc3ccco3)cc2c1	-4.3
CN(C)C(=S)NC(=O)C12CC3(C)CC(C)(CC(C)(C3)C1)C2	12.9
CC(C)CCNC(=O)C12CN(Cc3ccccc3)CC1C(c1cccc([N+](=O)[O-])c1)=NO2 (stereo not shown)	9.69
O=C(CSc1nc(Cc2ccccc2)nc2ccccc12)Nc1nc2c(s1)CCCC2	15.9
COCCN1C(=O)C(=O)/C(=C(/O)c2ccc(S(=O)(=O)N3CCCCC3)cc2)C1c1ccc(OC)cc1 (stereo not shown)	11.9
COc1ccccc1NC(=O)C1CCCN(S(=O)(=O)c2ccc(-n3cnnn3)cc2)C1 (stereo not shown)	-23.5
